# Laboratory results published in PubChem BioAssay AID1159580 (chemical genetic matrix, 2015).
# The whole screen tested about 5,500 compounds, of which about 2,000 (36%) were called active. About 18% were inconclusive and are not listed. The list shows a part of the results. A number with no mark means an inactive call. Rule as the data show it: active = normalized growth mostly below about 0.91 (no sharp cut-off); inconclusive = no clear call, values can overlap the other calls; inactive = mostly above about 0.92.
# Experiment: chemical genetic growth profiling, strain panel (AID 1159580);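 also: tested at 20 µM; growth read once vehicle control cultures reached saturation at 30 °C; 1 = growth at the plate median or of vehicle wells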
# Settings: S. cerevisiae deletion strains, growth OD
# [1] = locus YDL101C, strain DUN1, stronger effect = lower value
# [2] = locus YHR030C, strain SLT2, stronger effect = lower value
smiles,measurement,setting,value
C=CCn1c(COc2c(Br)cc(C)c3c2CCC3)n[nH]c1=S,normalized growth,"locus YAL013W, strain DEP1, stronger effect = lower value",0.968
same,normalized growth,"locus YBR229C, strain ROT2, stronger effect = lower value",0.977
same,normalized growth,"locus YCL061C, strain MRC1, stronger effect = lower value",0.969
same,normalized growth,[1],0.975
same,normalized growth,"locus YDL134C, strain PPH21, stronger effect = lower value",0.965
same,normalized growth,"locus YDR150W, strain NUM1, stronger effect = lower value",0.857
same,normalized growth,"locus YEL061C, strain CIN8, stronger effect = lower value",0.896 (active)
same,normalized growth,"locus YGR078C, strain PAC10, stronger effect = lower value",0.978
same,normalized growth,[2],0.544 (active)
same,normalized growth,"locus YHR087W, strain rtc3, stronger effect = lower value",1.01
same,normalized growth,"locus YJR043C, strain POL32, stronger effect = lower value",0.98
same,normalized growth,"locus YJR075W, strain HOC1, stronger effect = lower value",0.992
same,normalized growth,"locus YLR039C, strain RIC1, stronger effect = lower value",0.491 (active)
same,normalized growth,"locus YLR058C, strain SHM2 (second series), stronger effect = lower value",0.991
same,normalized growth,"locus YLR085C, strain ARP6, stronger effect = lower value",0.558 (active)
same,normalized growth,"locus YLR262C, strain YPT6, stronger effect = lower value",0.571 (active)
same,normalized growth,"locus YML094W, strain GIM5, stronger effect = lower value",0.841 (active)
same,normalized growth,"locus YMR219W, strain ESC1, stronger effect = lower value",0.988
same,normalized growth,"locus YMR263W, strain SAP30, stronger effect = lower value",0.846 (active)
same,normalized growth,"locus YMR307W, strain GAS1, stronger effect = lower value",0.324 (active)
same,normalized growth,"locus YNL153C, strain GIM3, stronger effect = lower value",0.975
same,normalized growth,"locus YNL298W, strain CLA4 (second series), stronger effect = lower value",0.764 (active)
same,normalized growth,"locus YNL322C, strain KRE1, stronger effect = lower value",0.991
same,normalized growth,"locus YNR030W, strain Alg12, stronger effect = lower value",0.874 (active)
same,normalized growth,"locus YPL055C, strain LGE1, stronger effect = lower value",1.08
same,normalized growth,"locus YPL241C, strain CIN2, stronger effect = lower value",0.847 (active)
same,normalized growth,"locus YPR135W, strain CTF4, stronger effect = lower value",0.612 (active)
Cc1ccc(OCc2n[nH]c(=S)n2Cc2ccccc2)c2c1CCC2,normalized growth,"locus YAR019C, strain CDC15, stronger effect = lower value",0.987
same,normalized growth,"locus YBL105C, strain PKC1, stronger effect = lower value",0.988
same,normalized growth,"locus YBR135W, strain CKS1, stronger effect = lower value",0.982
same,normalized growth,"locus YBR136W, strain MEC1, stronger effect = lower value",0.98
same,normalized growth,"locus YBR160W, strain CDC28, stronger effect = lower value",0.985
same,normalized growth,"locus YDL017W, strain CDC7, stronger effect = lower value",0.987
same,normalized growth,"locus YDL028C, strain MPS1, stronger effect = lower value",0.975
same,normalized growth,[1],0.994
same,normalized growth,"locus YDL108W, strain KIN28, stronger effect = lower value",0.973
same,normalized growth,"locus YDL132W, strain cdc53, stronger effect = lower value",0.99
same,normalized growth,"locus YDL214C, strain PRR2, stronger effect = lower value",0.823
same,normalized growth,"locus YDR052C, strain DBF4, stronger effect = lower value",0.995
same,normalized growth,"locus YDR054C, strain cdc34, stronger effect = lower value",0.988
same,normalized growth,"locus YDR226W, strain ADK1, stronger effect = lower value",0.988
same,normalized growth,"locus YDR477W, strain SNF1, stronger effect = lower value",0.817
same,normalized growth,"locus YER123W, strain YCK3, stronger effect = lower value",0.609 (active)
same,normalized growth,"locus YER133W, strain GLC7, stronger effect = lower value",0.841
same,normalized growth,"locus YFL009W, strain cdc4, stronger effect = lower value",0.984
same,normalized growth,"locus YFL029C, strain CAK1, stronger effect = lower value",0.992
same,normalized growth,"locus YFR003C, strain YPI1, stronger effect = lower value",0.985
same,normalized growth,"locus YFR019W, strain FAB1, stronger effect = lower value",0.68 (active)
same,normalized growth,"locus YFR028C, strain CDC14, stronger effect = lower value",0.984
same,normalized growth,"locus YGR040W, strain KSS1, stronger effect = lower value",0.801
same,normalized growth,"locus YGR052W, strain FMP48, stronger effect = lower value",0.647
same,normalized growth,"locus YGR092W, strain DBF2, stronger effect = lower value",0.495
same,normalized growth,[2],0.283 (active)
same,normalized growth,"locus YHR079C, strain IRE1, stronger effect = lower value",0.619
same,normalized growth,"locus YHR082C, strain KSP1, stronger effect = lower value",0.53 (active)
same,normalized growth,"locus YHR205W, strain SCH9, stronger effect = lower value",0.908
same,normalized growth,"locus YIL147C, strain SLN1, stronger effect = lower value",0.967
same,normalized growth,"locus YJL095W, strain BCK1, stronger effect = lower value",0.656
same,normalized growth,"locus YJL128C, strain PBS2, stronger effect = lower value",0.955
same,normalized growth,"locus YJL157C, strain FAR1, stronger effect = lower value",0.803
same,normalized growth,"locus YJR016C, strain ILV3, stronger effect = lower value",0.986
same,normalized growth,"locus YJR066W, strain TOR1 (second series), stronger effect = lower value",0.797
same,normalized growth,"locus YJR066W, strain TOR1, stronger effect = lower value",0.73
same,normalized growth,"locus YKL048C, strain ELM1, stronger effect = lower value",0.782 (active)
same,normalized growth,"locus YKL067W, strain YNK1, stronger effect = lower value",0.838
same,normalized growth,"locus YKL101W, strain HSL1, stronger effect = lower value",0.722 (active)
same,normalized growth,"locus YKL193C, strain SDS22, stronger effect = lower value",0.988
same,normalized growth,"locus YKL203C, strain TOR2, stronger effect = lower value",0.829
same,normalized growth,"locus YLR113W, strain HOG1, stronger effect = lower value",0.698 (active)
same,normalized growth,"locus YLR133W, strain CKI1, stronger effect = lower value",0.793
same,normalized growth,"locus YLR403W, strain SFP1, stronger effect = lower value",0.84
same,normalized growth,"locus YML070W, strain DAK1, stronger effect = lower value",0.752
same,normalized growth,"locus YMR001C, strain CDC5, stronger effect = lower value",0.984
same,normalized growth,"locus YMR205C, strain PFK2 (second series), stronger effect = lower value",0.847
same,normalized growth,"locus YMR277W, strain FCP1, stronger effect = lower value",0.986
same,normalized growth,"locus YNL006W, strain LST8, stronger effect = lower value",0.998
same,normalized growth,"locus YNL020C, strain ARK1, stronger effect = lower value",0.713
same,normalized growth,"locus YNL161W, strain CBK1, stronger effect = lower value",0.99
same,normalized growth,"locus YNL183C, strain NPR1, stronger effect = lower value",0.628
same,normalized growth,"locus YNL207W, strain RIO2, stronger effect = lower value",0.988
same,normalized growth,"locus YNL222W, strain SSU72, stronger effect = lower value",0.986
same,normalized growth,"locus YNL307C, strain MCK1 (second series), stronger effect = lower value",0.621 (active)
same,normalized growth,"locus YOL078W, strain AVO1, stronger effect = lower value",0.985
same,normalized growth,"locus YOL136C, strain PFK27, stronger effect = lower value",0.785
same,normalized growth,"locus YOR061W, strain CKA2, stronger effect = lower value",0.751
same,normalized growth,"locus YOR119C, strain RIO1, stronger effect = lower value",0.883
same,normalized growth,"locus YOR231W, strain MKK1, stronger effect = lower value",0.677
same,normalized growth,"locus YOR329C, strain SCD5, stronger effect = lower value",0.988
same,normalized growth,"locus YPL031C, strain PHO85, stronger effect = lower value",0.746
same,normalized growth,"locus YPL153C, strain RAD53, stronger effect = lower value",0.609 (active)
same,normalized growth,"locus YPL204W, strain HRR25, stronger effect = lower value",0.723
same,normalized growth,"locus YPL209C, strain IPL1, stronger effect = lower value",0.984
same,normalized growth,"locus YPL256C, strain CLN2, stronger effect = lower value",0.655 (active)
same,normalized growth,"locus YPR025C, strain CCL1, stronger effect = lower value",0.989
same,normalized growth,"locus YPR106W, strain ISR1, stronger effect = lower value",0.992
same,normalized growth,"locus YPR111W, strain DBF20, stronger effect = lower value",0.99
same,normalized growth,"strain NNK1, stronger effect = lower value",1
same,normalized growth,"strain TSCII, stronger effect = lower value",0.991
